15 sequences from paper PMC3218832 can be followed below.

Targets include RELARELA (p65 homodimer) (Homo sapiens, UniProt Q04206 1-307); p50p50 homodimer (Homo sapiens, UniProt P19838 7-356); RELB subunit;p50 subunit (Homo sapiens;Homo sapiens, UniProt Q01201;P19838 120-401;7-356).
What all share (experiment): protein binding microarray; high values mean tight binding
Common to all, as to details: dsDNA, one strand shown

The target in another test is T1, p52p52 homodimer (Homo sapiens, UniProt Q00653 4-332).
T1 sequence: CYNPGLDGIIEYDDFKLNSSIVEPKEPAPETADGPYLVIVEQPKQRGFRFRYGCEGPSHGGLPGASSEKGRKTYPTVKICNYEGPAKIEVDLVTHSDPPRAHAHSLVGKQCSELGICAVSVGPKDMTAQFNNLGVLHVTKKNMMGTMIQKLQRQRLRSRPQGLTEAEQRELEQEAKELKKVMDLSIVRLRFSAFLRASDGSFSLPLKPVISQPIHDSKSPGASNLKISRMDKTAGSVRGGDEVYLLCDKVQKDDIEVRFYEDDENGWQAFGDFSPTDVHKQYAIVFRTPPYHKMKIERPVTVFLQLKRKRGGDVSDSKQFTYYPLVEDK

Test [1] addresses RELA (p65) subunit of heterodimer;p50 subunit (Homo sapiens;Homo sapiens, UniProt Q04206;P19838 1-307;7-356).
Test [2] addresses RELA (p65) subunit of heterodimer;p52 subunit (Homo sapiens;Homo sapiens, UniProt Q04206;Q00653 1-307;4-332).
The target in another test is T2, RELB subunit;p52 subunit (Homo sapiens;Homo sapiens, UniProt Q01201;Q00653 120-401;4-332).
T2 sequence 1: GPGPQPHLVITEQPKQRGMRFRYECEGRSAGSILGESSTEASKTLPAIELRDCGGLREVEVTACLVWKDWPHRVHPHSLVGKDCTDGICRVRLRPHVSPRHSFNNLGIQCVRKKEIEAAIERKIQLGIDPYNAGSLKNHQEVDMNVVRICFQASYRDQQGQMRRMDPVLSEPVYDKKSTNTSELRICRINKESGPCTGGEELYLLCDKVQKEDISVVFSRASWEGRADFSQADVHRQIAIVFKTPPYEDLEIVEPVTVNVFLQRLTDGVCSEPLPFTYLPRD
T2 sequence 2: T1 sequence

Test [3] deals with C-Rel subunit;p50 subunit (Homo sapiens;Homo sapiens, UniProt Q04864;P19838 1-285;7-356).
In test [4] the target is T3, C-Rel subunit;p52 subunit (Homo sapiens;Homo sapiens, UniProt Q04864;Q00653 1-285;4-332).
T3 sequence 1: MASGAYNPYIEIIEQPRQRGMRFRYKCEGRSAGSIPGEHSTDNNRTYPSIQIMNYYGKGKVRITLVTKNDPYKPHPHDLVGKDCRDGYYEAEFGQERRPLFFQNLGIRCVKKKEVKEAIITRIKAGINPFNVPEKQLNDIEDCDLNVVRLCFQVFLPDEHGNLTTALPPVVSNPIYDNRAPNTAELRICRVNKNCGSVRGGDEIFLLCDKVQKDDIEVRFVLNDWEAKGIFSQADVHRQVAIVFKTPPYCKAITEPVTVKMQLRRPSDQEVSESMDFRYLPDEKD
T3 sequence 2: T1 sequence

Chain of RELARELA (p65 homodimer) (Q04206 1-307): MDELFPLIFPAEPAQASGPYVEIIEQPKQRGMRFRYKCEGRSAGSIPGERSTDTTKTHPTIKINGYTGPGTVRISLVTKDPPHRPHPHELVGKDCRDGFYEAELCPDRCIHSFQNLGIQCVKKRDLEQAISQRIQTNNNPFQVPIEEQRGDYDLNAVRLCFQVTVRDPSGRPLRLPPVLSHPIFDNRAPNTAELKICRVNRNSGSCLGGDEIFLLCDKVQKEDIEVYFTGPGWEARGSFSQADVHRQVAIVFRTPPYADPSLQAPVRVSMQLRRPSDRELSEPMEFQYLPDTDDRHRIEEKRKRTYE
Chain of RELA (p65) subunit of heterodimer;p50 subunit (Q04206 1-307, chain 1 of 2): as the sequence (Q04206 1-307) above
Chain of RELA (p65) subunit of heterodimer;p50 subunit (P19838 7-356, chain 2 of 2): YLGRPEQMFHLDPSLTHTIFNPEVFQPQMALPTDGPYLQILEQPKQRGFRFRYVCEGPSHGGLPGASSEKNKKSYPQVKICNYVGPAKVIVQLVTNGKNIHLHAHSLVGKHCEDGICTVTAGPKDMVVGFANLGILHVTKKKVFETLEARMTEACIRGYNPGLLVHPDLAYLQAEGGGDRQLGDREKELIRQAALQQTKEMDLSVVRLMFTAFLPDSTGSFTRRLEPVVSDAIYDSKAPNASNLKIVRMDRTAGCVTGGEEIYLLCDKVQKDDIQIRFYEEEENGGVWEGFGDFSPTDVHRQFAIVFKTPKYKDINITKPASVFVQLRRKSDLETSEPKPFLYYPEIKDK
Chain of p50p50 homodimer (P19838 7-356): as the sequence (P19838 7-356, chain 2 of 2) above

For the sequence AGGAAAGTCCC, the binding signal turned out to be 2.97 z-score with RELARELA (p65 homodimer); 0.984 z-score with p50p50 homodimer; 2.54 z-score with p52p52 homodimer; 2.16 z-score in test [1]; 1.77 z-score in test [2]; 1.45 z-score with RELB subunit;p50 subunit. Also, the binding signal amounted to 1.93 z-score with RELB subunit;p52 subunit, 2.17 z-score in test [3] and 2.89 z-score in test [4].

Regarding AAGAAATTCCC, the binding signal turned out to be 2.91 z-score with RELARELA (p65 homodimer); 1.19 z-score with p50p50 homodimer; 1.64 z-score with p52p52 homodimer; 1.53 z-score in test [1]; 1.32 z-score in test [2]; 1.27 z-score with RELB subunit;p50 subunit. Further, the binding signal is 1.39 z-score in the test with RELB subunit;p52 subunit, 1.36 z-score in test [3] and 1.67 z-score in [4].

Consider CGGATTGCCCC, for which the binding signal in the test with RELARELA (p65 homodimer) turned out to be 2 z-score; with p50p50 homodimer, 0.548 z-score; with p52p52 homodimer it was 0.518 z-score; in test [1], 1.35 z-score; in test [2], 0.991 z-score; in the test with RELB subunit;p50 subunit it was 0.497 z-score. The binding signal in the test with RELB subunit;p52 subunit worked out at 0.607 z-score; in test [3], 1.07 z-score; in [4], 0.987 z-score.

In the case of GGATAAATCCC, the binding signal in the test with RELARELA (p65 homodimer) is 0.859 z-score; with p50p50 homodimer it was 0.48 z-score; with p52p52 homodimer it was 0.567 z-score; in test [1], 0.64 z-score; in [2] it was 0.582 z-score; in the test with RELB subunit;p50 subunit it was 0.489 z-score. Also, the binding signal came out at 0.482 z-score with RELB subunit;p52 subunit, 0.867 z-score in test [3] and 0.396 z-score in [4].

AAATACACCCC: the binding signal was -0.0111 z-score with RELARELA (p65 homodimer); 0.252 z-score with p50p50 homodimer; 0.0531 z-score with p52p52 homodimer; 0.224 z-score in [1]; 0.204 z-score in [2]; 0.209 z-score with RELB subunit;p50 subunit. Moreover, the binding signal with RELB subunit;p52 subunit came out at 0.566 z-score; in test [3], 0.342 z-score; in [4], 0.187 z-score.

In the case of GAGTGCTTCCC, the binding signal in the test with RELARELA (p65 homodimer) was 0.545 z-score; with p50p50 homodimer it was -0.398 z-score; in the test with p52p52 homodimer it was -0.0563 z-score; in [1], -0.232 z-score; in [2], -0.157 z-score; in the test with RELB subunit;p50 subunit, -0.589 z-score. Moreover, the binding signal is -0.383 z-score in the test with RELB subunit;p52 subunit, -0.23 z-score in [3] and 0.0743 z-score in test [4].

Regarding AGAGAACTCCT, the binding signal was -0.542 z-score in the test with RELARELA (p65 homodimer); -1.29 z-score in the test with p50p50 homodimer; -0.694 z-score with p52p52 homodimer; -0.888 z-score in test [1]; -1.06 z-score in test [2]; -1.05 z-score in the test with RELB subunit;p50 subunit. For the same sequence, the figures for the binding signal (with RELB subunit;p52 subunit; in [3]; in test [4]) were -0.943 z-score, -1.01 z-score and -0.762 z-score, respectively.

On to AGGGGACTCCC, for which the binding signal stood at 1.57 z-score with RELARELA (p65 homodimer); 0.939 z-score with p50p50 homodimer; 2.92 z-score with p52p52 homodimer; 2.01 z-score in test [1]; 2.28 z-score in test [2]; 1.82 z-score with RELB subunit;p50 subunit. The binding signal with RELB subunit;p52 subunit stood at 2.3 z-score; in test [3] it was 1.9 z-score; in [4] it was 2.77 z-score.

Turning to CGAGTTGCCCC, the binding signal in the test with RELARELA (p65 homodimer) was 0.677 z-score; in the test with p50p50 homodimer, 0.0517 z-score; in the test with p52p52 homodimer, -0.0293 z-score; in test [1], 0.542 z-score; in test [2], 0.31 z-score; with RELB subunit;p50 subunit it was 0.428 z-score. Also, the binding signal is 0.407 z-score with RELB subunit;p52 subunit, 0.855 z-score in [3] and 0.564 z-score in test [4].

In the case of CAATTCGTCCC, the binding signal was 0.717 z-score with RELARELA (p65 homodimer); 0.108 z-score in the test with p50p50 homodimer; 0.533 z-score with p52p52 homodimer; -0.0179 z-score in test [1]; 0.123 z-score in [2]; 0.362 z-score with RELB subunit;p50 subunit. For the same sequence, the binding signal in the test with RELB subunit;p52 subunit was 0.547 z-score; in test [3], 0.479 z-score; in [4], 0.00577 z-score.

As for AAGGGTGCCCT, the binding signal was -1.07 z-score in the test with RELARELA (p65 homodimer); -1.79 z-score with p50p50 homodimer; -0.569 z-score with p52p52 homodimer; -1.02 z-score in test [1]; -0.718 z-score in test [2]; -0.876 z-score in the test with RELB subunit;p50 subunit. Further, the binding signal is -0.74 z-score with RELB subunit;p52 subunit, -1.1 z-score in test [3] and -0.646 z-score in test [4].

As for AAGTACATCCC, the binding signal in the test with RELARELA (p65 homodimer) is 0.78 z-score; with p50p50 homodimer, -0.756 z-score; with p52p52 homodimer it was -0.37 z-score; in [1], -0.432 z-score; in [2], -0.425 z-score; with RELB subunit;p50 subunit, -0.551 z-score. The binding signal with RELB subunit;p52 subunit was -0.549 z-score; in test [3], -0.042 z-score; in test [4], -0.446 z-score.

CAGGGAGTCCT: the binding signal with RELARELA (p65 homodimer) was 0.0727 z-score; in the test with p50p50 homodimer, 0.0337 z-score; with p52p52 homodimer, -0.143 z-score; in [1], -0.336 z-score; in test [2], -0.215 z-score; in the test with RELB subunit;p50 subunit, -0.201 z-score. The binding signal in the test with RELB subunit;p52 subunit was -0.323 z-score; in test [3] it was -0.383 z-score; in test [4], -0.23 z-score.

For the sequence GAAATGCTCCC, the binding signal is -0.193 z-score with RELARELA (p65 homodimer); -0.556 z-score with p50p50 homodimer; -0.401 z-score with p52p52 homodimer; -0.482 z-score in test [1]; -0.537 z-score in test [2]; -0.542 z-score with RELB subunit;p50 subunit. For the same sequence, the binding signal was -0.819 z-score in the test with RELB subunit;p52 subunit, -0.726 z-score in [3] and -0.598 z-score in [4].

On to GGGTTCCTCCT, for which the binding signal with RELARELA (p65 homodimer) is -0.196 z-score; with p50p50 homodimer, -1.42 z-score; with p52p52 homodimer it was -0.584 z-score; in test [1] it was -0.636 z-score; in test [2] it was -0.6 z-score; in the test with RELB subunit;p50 subunit, -0.937 z-score. Further, the binding signal was -0.638 z-score in the test with RELB subunit;p52 subunit, -0.934 z-score in [3] and -0.467 z-score in test [4].
